Assay outcomes (PubChem)
A selection: hits, their analogues and other compounds. The true share with any hit is near 2.9%.
S1P4 ag: human S1P4 receptor agonism. 220,000 compounds, 0.35% hits. O95977. activation, % at 4.98 µM. S1P4-expressing cell line, agonist reporter assay. AID 1509; in the data active = activation above about 11%;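 also: 0% = DMSO vehicle and 100% = reference agonist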
S1P4 antag: human S1P4 receptor antagonism; AID 1510; 220,000 compounds, 0.26% hits; S1P4-expressing cells, antagonist mode, reporter read-out; inhibition, % at 4.98 µM; in the data active = inhibition above about 29%;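 also: 0% = wells stimulated with agonist and 100% = vehicle wells without agonist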
Hsp70 act: transcriptional activators of Hsp70 | HeLa Hsp70 promoter luciferase reporter, luminescence; scaled: vehicle 0, proteasome-inhibitor control 100% | activation, % at 10 µM | 200,000 compounds, 0.04% hits | AID 1203;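 active = activation above the mean across all tested compounds plus 3 SD, cutoff set per campaign, cut at about 5.5% in these data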;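 also: 100% = MG132 at 30 µM as the positive control and 0% = DMSO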
HSF1 activator: increases HSF-1 driven luciferase reporter signal. NIH3T3-HGL HSF-1 luciferase reporter, MG132, 8 h; 100% = twice DMSO control signal. activation, % at 9 µM. 300,000 compounds, 1.7% hits. AID 504408;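 active = mean replicate activation of at least 50% with a set share of replicates each reaching 50%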;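 also: 0% = median of the neutral control wells and 100% = twice that signal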
HSF1 inhib: HSF1 inhibition. NIH3T3-HGL HSE-luciferase, MG132-induced, luminescence 8 h; active compounds read low. activity change, negative = inhibition, % at 7.5 µM (by protocol). 300,000 compounds, 0.77% hits;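 active = more than half of replicate wells show activity change below -50%, luminescence cut by over half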;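 also: luciferase reports HSF-1 transcriptional activity via heat shock element; 0% = median of DMSO wells and -100% = zero luminescence signal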
S1P3 antag: antagonists of human S1P3 receptor; Q99500; inhibition, % at 4.98 µM; 170,000 compounds, 0.27% hits; CHO S1P3 NFAT-BLA reporter, FRET fluorescence, antagonist mode; AID 485;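 active = inhibition above the plate cutoff, the mean inhibition of test wells on that plate plus 3 SD, cut at about 28% in these data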;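 also: cells challenged with S1P at its EC80 of 0.8 µM; blue over green emission ratio from cleaved BLA substrate after 4 h stimulation; 0% = S1P-stimulated wells and 100% = unstimulated DMSO-only wells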
Target sequence (Q99500 whole entry, looked up): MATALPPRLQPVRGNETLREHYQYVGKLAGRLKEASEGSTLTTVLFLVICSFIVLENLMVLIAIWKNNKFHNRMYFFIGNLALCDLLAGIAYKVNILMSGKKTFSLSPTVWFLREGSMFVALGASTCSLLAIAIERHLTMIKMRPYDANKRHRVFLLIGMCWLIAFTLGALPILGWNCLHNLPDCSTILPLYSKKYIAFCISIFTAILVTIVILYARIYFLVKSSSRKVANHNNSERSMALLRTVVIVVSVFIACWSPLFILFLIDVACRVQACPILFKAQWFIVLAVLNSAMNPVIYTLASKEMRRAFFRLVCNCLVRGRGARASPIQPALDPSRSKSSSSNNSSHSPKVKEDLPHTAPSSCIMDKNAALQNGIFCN
* marks the source's active call; other numbers are inactive results; . = no result shown.

SMILES	S1P4 ag	S1P4 antag	Hsp70 act	HSF1 activator	HSF1 inhib	S1P3 antag
Cc1ccc(/C(C#N)=C\c2ccc(N3CCOCC3)o2)cc1	-0.8	10.4	0.8	75.9*	57.7	.
CC1CCN(Cc2csc(N)n2)CC1	3.6	-9.5	-0.5	9.5	-1.4	.
O=C(O)c1cccc(NC(=S)NC(NC(=O)c2ccco2)C(Cl)(Cl)Cl)c1 (stereo not given)	0.8	1.7	.	-69.1	-61.2*	-10.5
COc1ccc(C(CNC(=O)CCNC(=O)c2ccccc2OC)N2CCCC2)cc1 (stereo not given)	.	.	.	7.6	-1.7	.
CNC(=S)N(Cc1ccco1)Cc1cc2cc(OC)c(OC)cc2[nH]c1=O	0.8	-13.5	-0.3	56.7*	14.6	-11.6
CC(C)CN(CC(C)C)c1ccc(/C=N/n2cnnc2)cc1[N+](=O)[O-]	-0.9	-5.8	0.1	1.9	4.4	-15.2
CCN(CC(=O)Nc1c(F)cccc1F)C(=O)Cc1ccc2c(c1)CCC2	.	.	.	-11.2	3.7	.
COc1ccc(C(=O)C(CN2CCCC2)c2ccccc2)cc1 (stereo not given)	-1.6	3.1	0.1	-1.5	7.3	.
CNC(=S)N(Cc1ccco1)Cc1cc2cc(OC)ccc2[nH]c1=O	0.0	14.3	-0.3	39.2	8.6	-1.3
CCOCCCNC(=O)c1c[nH]c2c(CC)cccc2c1=O	-0.8	5.3	-0.4	12.3	6.0	-4.4
Nc1nc2c(s1)CCc1c-2cnn1-c1ccccc1	0.2	-16.0	0.3	71.5*	53.0	26.8
CCc1ccccc1N(CC(=O)N1CCCC1)S(C)(=O)=O	.	.	.	-65.3	-56.3*	.
Cn1c(/C=C/c2ccc(Br)cc2)nc2ccccc2c1=O	.	.	.	61.5*	36.6	.
COc1cccc(C(=O)N/N=c2\sc3ccccc3n2C)c1	1.2	-13.3	-0.3	81.1*	43.6	10.5
Cc1cccc(N(CC(=O)N/N=C/c2cc([N+](=O)[O-])ccc2Cl)S(C)(=O)=O)c1C	0.3	12.0	-0.3	10.9	-0.2	.
CS(=O)(=O)Nc1ccc(C(=O)N2CC(=O)Nc3ccccc32)cc1	.	.	.	-11.2	-8.3	.
COc1cccc(-c2cccc(NC(=O)C3CCN(Cc4ccon4)CC3)c2)c1	.	.	.	-60.7	-48.5	.
CC(=O)Nc1ccc(SCC(=O)Nc2cc(C)on2)cc1	-0.7	4.4	-0.1	-0.5	5.8	-6.8
O=C(NCCSc1ccccc1)c1ccc(CN2CCOCC2)cc1	0.4	1.9	.	45.1	21.3	2.8
NS(=O)(=O)c1ccc(NC(=O)CSc2nc3c(c(=O)[nH]2)CCCC3)cc1	.	.	.	1.0	-3.4	.
Cc1cccc(NC(=O)CNC(=O)c2cccc(-n3cccc3)c2)c1C	.	.	.	-1.4	-0.7	.
CC(C)(C)C(=O)/C(=C/c1ccc(Cl)cc1)n1cncn1	.	.	.	150.3*	122.5	.
COc1ccccc1NC(=O)C1=C(C)NC2=C(C(=O)CC(c3ccc(OC)c(OC)c3)C2)C1c1coc2ccccc2c1=O (stereo not given)	-4.2	15.4	-0.3	66.8*	30.2	4.4
CCOC(=O)c1cc2nc(-c3ccco3)cc(C(F)(F)F)n2n1	0.7	-5.3	-0.3	-91.5	-89.0*	.
Cc1ccc(CS(=O)(=O)CCC(=O)NCCN2CCCCC2C)cc1 (stereo not given)	1.3	-24.2	-0.3	-2.9	-0.7	9.8
SMILES	S1P4 ag	S1P4 antag	Hsp70 act	HSF1 activator	HSF1 inhib	S1P3 antag
NS(=O)(=O)Cc1noc2ccccc12	.	.	.	-6.2	-1.8	.
C/C(CC(=O)Nc1cccc(C(F)(F)F)c1)=N/NC(=O)C(=O)NCCO	1.2	-1.4	.	19.2	4.9	7.8
CCCN(CC1CC1)c1nc(N)c(C#N)c(CC#N)c1C#N	-0.5	10.5	-0.5	72.2*	82.5	.
CC(C)N1CCc2c(sc(NC(=O)c3nc4ccccc4s3)c2C(N)=O)C1	1.0	10.3	-0.3	-5.0	-2.6	-2.4
Cc1cc(C)c(NC(=O)Nc2ccc3c(c2)OCO3)c(C)c1	.	.	.	-80.1	-75.2*	.
C/C(CC(=O)Nc1ccc(N(C)C)cc1)=N\NC(=O)c1ccc(C(C)(C)C)cc1	.	.	.	26.4	-2.9	.
Cc1cc(C)c2cc(CN(CCN(C)C)C(=O)Nc3ccccc3Cl)c(=O)[nH]c2c1	0.5	-11.4	-0.2	-59.6	-50.2*	1.8
N#CC1=C(N)Oc2n[nH]c(-c3ccc(F)cc3)c2C1c1ccncc1 (stereo not given)	0.1	-9.7	-0.2	66.8*	32.1	7.5
COc1cccc(/C=N/NC(=O)c2c(-c3ccccc3)noc2C)c1	2.3	-2.5	-0.1	14.7	20.2	.
Cc1c(-c2ccccc2)cnc2c(C)cccc12	.	.	.	38.8	5.9	.
Cc1ccc(S(=O)(=O)n2c(=O)oc3ccccc32)cc1	0.9	-14.0	-0.1	79.6*	60.6	11.0
O=C(NCCNC(=O)c1ccc(Cl)cc1Cl)c1ccco1	.	.	.	3.4	0.2	.
CCc1cc2cc(C(=O)Nc3ccccc3F)sc2s1	0.8	-15.5	-0.4	57.0*	36.3	0.6
O=C(N/N=C/C=C\c1ccco1)c1ccccn1	0.0	-2.2	.	61.8*	32.7	8.5
O=C(Nc1nnc(S(=O)(=O)N2CCCCCC2)s1)c1ccccc1Cl	.	.	.	-78.0	-69.9*	.
CCc1ccccc1NC(=O)N1C2CCCC1CC(NC(=O)C(C)(C)C)C2 (stereo not given)	0.3	-11.7	0.9	4.6	-3.8	62.9*
CCCNC(=O)Nc1ccc(C)cc1C	-1.8	-5.7	.	51.4*	24.7	-6.6
Cc1cc(C)cc(OCC(O)CN2CC(C)OC(C)C2)c1 (stereo not given)	.	.	.	-71.2	-62.7*	.
O=C(NCCC1=CCCCC1)c1cc(COc2c(F)cccc2F)on1	.	.	.	7.4	0.5	.
CCOCCCn1c(SCC(=O)NCc2ccco2)nc2c(sc3ccccc32)c1=O	-1.5	1.8	0.1	11.9	2.4	.
CC(=O)N1CCN(c2ccc(NC(=O)c3ccccc3Cl)cc2)CC1	.	.	.	-17.2	1.6	.
CCc1nc2ccc(C(=O)N3CCN(c4ccc([N+](=O)[O-])cc4)CC3)cc2nc1CC	.	.	.	60.0*	24.5	.
CCOc1ccc(CCNC(=O)c2nn(C)c3c2CS(=O)(=O)c2ccccc2-3)cc1	.	.	.	-62.4	-53.1*	.
O=S(=O)(Nc1c(O)ccc2ccccc12)c1cccc2ccccc12	.	.	.	-91.8	-89.8*	.
Brc1ccccc1OCCCn1cnc2ccccc21	0.2	-0.3	0.2	60.7*	28.9	.
COc1ccc(CNc2nnnn2C)c(OC)c1	.	.	.	3.8	-5.1	.
O=C(/C=C/c1ccc(Cl)cc1)c1cccnc1	-0.3	19.8	0.1	.	.	.
O=C(COC(=O)CNC(=O)c1ccccc1)Nc1nnc(-c2ccccc2)o1	.	.	.	5.1	-3.5	.
COc1ccc(Cn2c(-c3ccc(Br)cc3)c[n+]3ccccc23)cc1	1.8	-22.4	-0.4	62.4*	33.7	2.1
